We go through 91 compounds from PubChem BioAssay AID602229 (The Scripps Research Institute Molecular Screening Center, 2012).

Hit rate of the full screen: of about 360,000 compounds, about 1,300 (0.36%) were called active. Shown is part of a subset that was picked to be rich in actives. Unmarked numbers belong to inactive results.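 Rule for the calls: active = inhibition above the mean of all tested compounds plus 3 SD (cut at about 70% in these data); inactive = the rest.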

Chain of Photoreceptor-specific nuclear receptor (Homo sapiens) (Q9Y5X4 whole entry, looked up, the tested form may be a part): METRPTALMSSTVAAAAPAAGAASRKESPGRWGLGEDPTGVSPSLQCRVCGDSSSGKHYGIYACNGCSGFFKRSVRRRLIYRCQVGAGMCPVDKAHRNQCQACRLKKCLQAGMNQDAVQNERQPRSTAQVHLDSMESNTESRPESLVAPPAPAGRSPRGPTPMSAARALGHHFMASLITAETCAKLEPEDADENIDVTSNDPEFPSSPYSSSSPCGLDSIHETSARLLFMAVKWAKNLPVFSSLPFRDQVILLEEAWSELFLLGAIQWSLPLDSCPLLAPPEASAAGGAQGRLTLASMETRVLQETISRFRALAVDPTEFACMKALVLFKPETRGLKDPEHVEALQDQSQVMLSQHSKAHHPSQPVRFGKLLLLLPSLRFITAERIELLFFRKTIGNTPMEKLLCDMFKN

This assay has as its target Photoreceptor-specific nuclear receptor (Homo sapiens) (UniProt Q9Y5X4). The assay is described as follows: NR2E3 agonists in two-hybrid cells, primary screen, cell-based, luminescence, CHO-S, Gal4-NCOR/VP16-NR2E3 (AID 602229).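 Note: 0% = DMSO with NR2E3 transfected cells and 100% = cells lacking NR2E3 construct; higher means lower luciferase signal from less NR2E3 corepressor binding.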 The note with it: luciferase, at 3.98 µM, hits give high values.
As for `CCc1cccc(NC(=O)COC(=O)C2CCN(c3ccc(C(F)(F)F)cn3)CC2)c1`, the inhibition of corepressor binding is -19.1%. Turning to `CCc1cccc(NC(=O)C2CCCN(S(=O)(=O)c3ccc4[nH]c(=O)ccc4c3)C2)c1` (stereo unspecified), the inhibition of corepressor binding is -18.2%. Consider `Cc1nn(-c2ccccc2)c(=O)c2noc(C)c12`, for which the inhibition of corepressor binding is -0.89%. With `CCCOc1ccc(Cc2c(O)nc(SC)[nH]c2=O)cc1C` the figure was -21.5%; with `C/C(=C/C(=O)N1CCN(C)CC1)C(=O)O`, -1.95%. With `S=C(NN=Cc1ccccn1)Nc1ccccn1` the figure was 52.5%; with `CC(C)OCCCNc1ncnc2c1[nH]c1ccc(F)cc12`, 75.6% (active); with `CCc1nnc(NC(=O)CSc2nc3c(c(=O)n2-c2ccccc2OC)SCC3)s1`, -5.3%. Regarding `COc1ccccc1CNC(=O)CNC(=O)c1cn(-c2ccccc2OC)c(=O)c2ccccc12`, the inhibition of corepressor binding was 6.65%. For `Cc1nc(CNS(=O)(=O)c2cc([N+](=O)[O-])ccc2C)cs1`, the inhibition of corepressor binding is 6.54%. The value for `COC(=O)c1ccc2c(c1)S(=O)(=O)NC2C` (stereo unspecified) was 1.74%; that for `N#C[C@]1(S(=O)(=O)c2ccccc2)C[C@@H]2ON=C(c3cccc(Br)c3)[C@@H]2C1` was 77.6% (active); that for `Cc1ccc(S(=O)(=O)N2CCN(Cc3cccc(C)c3O)CC2)cc1` was 4.5%. With `CCc1nc2ccc(C(=O)NC3CCN(Cc4ccccc4)CC3)cn2c1N(CC)CCOC` the figure was -6.67%. `Cc1nc2c(OCc3ccc(Cl)cc3Cl)cccn2c1N(C)CC1CC1`: the inhibition of corepressor binding was -9.82%. The value for `CCNC(=O)c1c(O)c2cccc3c2n(c1=O)CC3` was -12.8%; that for `COc1ccc(N(C)S(=O)(=O)c2ccc3c(c2)CC(C)N3C(=O)C2CC2)c(OC)c1` (stereo unspecified) was -11.9%; that for `O=C(Nc1ccccn1)C1CCN(S(=O)(=O)c2ccc3c(c2)OCCO3)CC1` was -51.8%.

On to `Cc1noc(C)c1S(=O)(=O)Nc1cc(C(F)(F)F)ccc1N1CCOCC1`, for which the inhibition of corepressor binding is 4.86%. As to `Cc1ccc(S(=O)(=O)N2CCN(c3ncnc4ccccc34)CC2)cc1`, the inhibition of corepressor binding is 89.9% (active).

With `COC(=O)[C@]12CCCCC=C1N(Cc1ccco1)C(=O)[C@H](CC(=O)NCCCCc1ccccc1)C2`, the inhibition of corepressor binding is -23.9%. The value for `O=C(CC(O)(C(F)(F)F)C(F)(F)F)Nc1ccc(Cl)c(Cl)c1` was 107% (active); that for `CSCCC(c1nnnn1Cc1ccccc1)N1CCN(C/C=C/c2ccccc2)CC1` (stereo unspecified) was 4.41%; that for `CCCn1nnnc1NCc1ccc(CC)cc1` was 8.66%. The value for `CN(CC(=O)NCCN1CCOCC1)S(=O)(=O)c1ccc(F)cc1` was -42.2%. Regarding `O=C(c1ccc(N2CCCC2=O)cc1)N1CCN(c2ccc(C(F)(F)F)cc2[N+](=O)[O-])CC1`, the inhibition of corepressor binding was 82.8% (active).

Turning to `CC(=O)c1ccc(NC(=O)C2CCCN2S(=O)(=O)c2cccs2)cc1` (stereo unspecified), the inhibition of corepressor binding was -7.87%. The value for `Cc1nc([N+](=O)[O-])c(NCCCO)n1Cc1ccccc1` was -10.6%. The value for `O[C@@H]1C[C@H](c2ccccc2)N(Cc2cccs2)C[C@H]1n1cc(C2CC2)nn1` was 5.46%; that for `CCN(CC)S(=O)(=O)c1ccc(N(C)Cc2cccc(OC)c2OC)nc1` was 2.59%.

Take `O=C(CN1CCN(C(=O)c2ccco2)CC1)Nc1ccc(Cl)c(C(F)(F)F)c1`: the inhibition of corepressor binding is -9.37%. The value for `C=CCn1c(C)cc(C2=NNC(=NCC)SC2)c1C` was 89.3% (active). The value for `CC(C)c1ccc(NC(=O)[C@@H](NC(=O)N2CC(=O)Nc3ccccc32)C(C)C)cc1` was -32.4%. In the case of `Cc1cc2ccccn2c1C(=O)c1cccc(S(=O)(=O)N2CCOCC2)c1`, the inhibition of corepressor binding was 2.82%. The value for `COc1ccc2c(c1)c(=Cc1ccc(N(C)C)cc1)c1cc(-c3ccccc3)[n+](C)n12` was 82.2% (active); that for `CCCc1cc(=O)[nH]c(SCc2ccc(C#N)cc2)n1` was -25.9%. The value for `O=C(CN1C(=O)CCS(=O)(=O)c2ccccc21)NCc1ccc(F)cc1` was -8.57%; that for `CCOC(=O)C1CCN(S(=O)(=O)c2c(C)noc2C)CC1` was -11.3%. The value for `CC(C)(CNC(=O)c1ccc(Cl)c(S(=O)(=O)N2CCc3ccccc3C2)c1)N1CCOCC1` was -7.92%; that for `CCn1nc(C)c(CN2CCN(Cc3ccc(OC)c(C)c3C)C(CCO)C2)c1C` (stereo unspecified) was -29.8%.

As for `Cc1oc2c(F)c(F)c(F)c(F)c2c1S(=O)(=O)Nc1cccc(C(F)(F)F)c1`, the inhibition of corepressor binding was 110% (active). The value for `COC(=O)c1ccc(C(=O)NC2CC(C)(C)Cc3c2cnn3-c2ccc(F)cc2)nc1` (stereo unspecified) was -87.5%; that for `Cc1ccsc1C(=O)OCC(=O)c1cc(C)n(CC2CCCO2)c1C` (stereo unspecified) was 89.5% (active). With `CCc1ccc(CNC(=O)CCc2nc(-c3cccs3)no2)cc1` the figure was -4.34%; with `CS(=O)(=O)N1CCN=C1SCc1ccc(F)cc1`, -6.15%; with `CCOC(=O)N1CCN(C(=O)C2CCN(Cc3ccc(OC)cc3OC)CC2)CC1`, 9.52%. With `CC1(C)OC(=O)C2=C(CC(c3ccccc3)OC2CCc2ccccc2)O1` (stereo unspecified) the figure was -2.84%; with `CCCCN1C(=O)CC(N2CCOCC2)C1=O` (stereo unspecified), -4.28%; with `C/C(=N\NC(=S)NCc1ccccc1)c1ccc(Cl)cc1`, 73.8% (active). As for `Cc1ccc(NC(=S)N(CCN(C)C)Cc2cccs2)cc1C`, the inhibition of corepressor binding is -15.7%.

Consider `Cc1ccnc2nc(C(=O)Nc3nnc(-c4ccccc4)o3)nn12`, for which the inhibition of corepressor binding was 0.21%.

Regarding `Cc1ccc(S(=O)(=O)N2CCN(C(=O)Cc3sc(C)nc3-c3ccc(F)cc3)CC2)c(C)c1`, the inhibition of corepressor binding is -15.2%.

In the case of `CCCOC(=O)c1[nH]c2c(c1C)C(=O)CC(c1cc(OC)c(OC)c(OC)c1)C2` (stereo unspecified), the inhibition of corepressor binding was 70.4% (active).

Consider `CCn1c(CNC(=O)c2cc(OC)c(OC)c(OC)c2)cc2cc(C)ccc21`, for which the inhibition of corepressor binding was 89.3% (active). The value for `O=C(Nc1ccccc1C(=O)N1CCCCCC1)c1ccccc1Cl` was -5.45%; that for `Cc1nc(NC(=O)CCC(=O)O)sc1C(=O)N(C)C` was -26.6%. On to `Cc1cc(C)n(CCC(=O)N2CCN(S(=O)(=O)c3ccc(C)c(C)c3)CC2)n1`, for which the inhibition of corepressor binding is 3.36%. With `O=C1CSC(c2cccc(F)c2)N1c1ccccc1F` (stereo unspecified) the figure was -28.1%; with `O=C(Nc1cccc(Cl)c1)Nc1ccccc1NS(=O)(=O)c1cccs1`, -13.8%; with `O=C(OC12CC3CC(CC(C3)C1)C2)c1ccc(NCc2cc(O)ccc2O)cc1`, 91.5% (active). With `O=C(C1CCC1)N1CCc2cc(S(=O)(=O)NCc3cccnc3)ccc21` the figure was 10%; with `Cc1nc2c(OCc3ccc(Cl)cc3)cccn2c1N(C)Cc1cccs1`, -14.4%. The value for `COc1ccc(-n2nc(C(=O)Nc3cc(OC)c(OC)c(OC)c3)c3ccccc3c2=O)c(OC)c1` was -8.33%; that for `Cc1c(NC(=S)NCc2ccc(F)cc2)cccc1[N+](=O)[O-]` was -17.5%. Consider `CCN(CC)S(=O)(=O)c1ccc(N(C)Cc2ccc(C(F)(F)F)cc2)nc1`, for which the inhibition of corepressor binding was 91.6% (active). `Cc1ccc(C)c(NC(=O)COC(=O)c2nn(C)c(=O)c3ccccc23)c1`: the inhibition of corepressor binding was 8.19%. The value for `CCOC(=O)N1CCN(S(=O)(=O)c2cc(Br)cc3c2N(C(=O)C2CC2)CC3)CC1` was -15.4%. The value for `COc1cccc(CNc2nc(NCc3cccs3)nc3ccsc23)c1` was 88.5% (active).

On to `CCCc1nc2sc3c(c2c(=O)n1NC(=O)CCCl)CCCC3`, for which the inhibition of corepressor binding is 2.18%. With `CN(C)C(=S)N=c1ssc(=S)n1Cc1ccco1` the figure was 91.5% (active). The value for `COc1cc(NS(=O)(=O)c2ccc3ccccc3c2)c2ncccc2c1` was 48%; that for `O=C(Nc1ccccc1Cl)/C(Cl)=C(\Cl)S(=O)c1ccccc1` (stereo unspecified) was 90.4% (active).

Consider `Cc1ccc(F)cc1NC(=O)Cc1nn(C)c(=O)c2ccccc12`, for which the inhibition of corepressor binding is 96.1% (active). The value for `COc1ccccc1CNc1nc(Nc2ccccc2Cl)c2sccc2n1` was 64.7%; that for `COc1ccc(CNC(=O)COC(=O)c2sccc2C)cc1OC` was -4.67%; that for `C/C(=N\NC(=S)NCc1ccccc1)C1CCCCC1` was 14.7%.

Consider `O=C(COc1ncnc2ccccc12)NC(=O)NCc1ccccc1`, for which the inhibition of corepressor binding was 9.2%.

With `CC(C)(C)c1ccc(Oc2ccc(N)cc2)cc1`, the inhibition of corepressor binding was 62.9%. On to `Cc1ccc(C)c(S(=O)(=O)N2CCN(c3ncnc4sccc34)CC2)c1`, for which the inhibition of corepressor binding was 85.8% (active). Consider `CC1CN(Cc2ccco2)C(=S)N(c2ccccc2)C1=O` (stereo unspecified), for which the inhibition of corepressor binding was 10.4%.

For `c1ccc(C(=NNc2nc3ccccc3s2)c2ccccn2)cc1`, the inhibition of corepressor binding was 89.7% (active).

On to `CCOC(=O)c1cnc2ccc(F)cc2c1Nc1ccc2c(c1)OCCO2`, for which the inhibition of corepressor binding is -13.2%.

In the case of `COc1ccc(S(=O)(=O)Nc2ccc3oc(C)c(C(C)=O)c3c2)cc1`, the inhibition of corepressor binding is 60.2%. The value for `CCNC(=O)N1CCNC(=O)C1CC(=O)Nc1ccc(C(=O)OCC)cc1` (stereo unspecified) was -12.7%; that for `O=C(Cc1ccc(S(=O)(=O)N2CCOCC2)s1)N1CCN(c2ccc(C(F)(F)F)cc2[N+](=O)[O-])CC1` was 27.1%; that for `CCOC(=O)c1cccc(NS(=O)(=O)c2c(C(=O)N3CCCCCC3)c(C)n(C)c2C)c1` was -3.88%.

As for `N#CCCN(C(=O)Nc1ccc(Cl)c(Cl)c1)C1CCCCC1`, the inhibition of corepressor binding is -1.19%. Take `CS(=O)(=O)Nc1ccccc1N=C(c1ccccc1)c1ccccc1`: the inhibition of corepressor binding is 7.7%. On to `COC(=O)[C@]1(S(=O)(=O)c2ccccc2)C[C@@H]2ON=C(c3ccc(OC)cc3)[C@@H]2C1`, for which the inhibition of corepressor binding is -7.87%.

For `COc1ccc(S(=O)(=O)N2CCc3ccccc32)cc1C(=O)Nc1cc(S(C)(=O)=O)ccc1Cl`, the inhibition of corepressor binding was -23.6%.

In the case of `CCC(=O)N1CCN=C1SCc1ccc(F)cc1`, the inhibition of corepressor binding was 3.93%.
